The supplement of paper PMC6555819

Tested on: RARa:RXR (NR concentration 270 nM, RXRa partner concentration 90 nM)
Test: PBM binding z-score (relative to random genomic background probes); higher = stronger binding; sequences stand for … in GC…GCGATTGACAGCGTAGAATGAAGG
In short: (§1)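 Custom Agilent 4×180K protein-binding microarrays carried double-stranded probes, each with a 34-nt variable region. These regions held direct-repeat seeds, single-nucleotide variants, half-site ablations and random human genomic background sequences. Ligand-free nuclear receptor dimers were incubated on the arrays for 1 h, antibodies against each partner (one per run) detected binding, and scanned fluorescence was regression-normalized. Binding z-scores take the random background probes as reference.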

Sequence | PBM binding z-score
TCCATTAGTTGAAGGGCAACCGACGAGTCCGTTT | 0.989
CCTAGTTCGTCAAGGTCACACACGCTATAGGTAC | 4.97
CCTATTAGTTGACCACAAGGGCAACCGAAGCTCG | 0.762
CCTATTAGTTGACCATAAGGGCAACCGCAGCTCG | 0.896
TCTGCTAGGTCAGTTGGTAAGCTAACGAGCTGCC | 0.233
GCAGACAGGTGAAACGCAGGTAACTCAAGGTGGC | 0.593
CCTCGGAGGACAACAGGCGGTCAGAGCTGCCAGA | -0.312
TCTTGTAGATCAAAAGAGGTTAAGAAAGTGCGCT | 1.79
CCTACTGGGCCAAAAAGGTCATTGAAGCCGATAA | 5.39
CAAACTAGGTCACGGAAGGTCAAAGTCGAATGAC | 6.84
AGAATGAGGTTGTACGTAGATCAGGGAAGAAAGT | 0.411
GTATCAAGGTGAATAGGTCGTTGATGAGTAGGCG | 2.01
AGAACGAGGGCACGCTGAGATGATAGCAGAGTAG | 0.762
AGTCAAAGTTCATCTAGATAACGTAAGATATGCT | 3.39
CGAACTAGGTCAGAACAGGAGAGTGAAGGATGAT | 0.576
CAAACTAGGTGACCGGAAGGTCAAAGTCCGCATG | 5.41
ACAGACAGGTGAGTGAAGGAAACTCAGCTGGACG | -0.777
ATCCCAAGGTGATCGTGAGGTCGTTGATACTAAC | 1.81

Tested on: RARa homodimer (NR concentration 270 nM)
Test: as above
In short: as §1

Sequence | PBM binding z-score
AATACAGGGCCACTAGGCCAGAGTAGGTACGAAT | 0.415
TCTTGTAAATCAGCAGGTTAAGAAAGCTGGCCAA | 0.26
ACTATTAGTTGACTTAGGGCAACCGTTACGACGC | 0.271
CAAACTAGGTCCCGAAAGGTCAAAGTCGAATGAC | 1.91
CGTCCACGGTCAGCAGGTCAGTGAAAGCGACGTG | -0.66
ATCGAAAGGTCGGAGGTGAGTATACCCACCCGAA | 0.0274
GCTTACGGGTCAAAGGTTATTGCATGAATAGAAT | 1
ATTCGGAGGACAAAGGTCAGAGCTACGCCAGTGA | 0.808
GGTAGCAGGCCATTTGGGTCACTCAATGACGGGC | -0.36
GATACAGGGTCAGCTCGAGGCCAGAGTATGGAAA | -0.0976
GCTTGTAGATCAAGGTTAAGATAGACTAAGCTAA | -0.522
ACTATTAGATGAGACGAGGGCAACCGATAGGTTG | 1.38
AATACAGGGTCAACGTAGGCCAGAGTACGCACAG | 1.71
GCATGTAGGTAATACAAGGTGAAAGTCCGATTGT | 0.17
TCTATTAGTTGACGGGCAACCGACGAGTCCGTTT | 0.109
GCTTTTAGATCAAGGTTAAGAAAGACTAAGCTAA | 0.203
TCGAGTAGGTTACCAATGGGGCATTCTGCTTTCT | -0.932
CCTAGCGGGCCAGGGTCACTCAAGCATTTCGCTT | -0.206
GCTTGTAGATCAAGGATAAGAAAGACTAAGCTAA | -1.12
ATATGTAGGTTAAGGGTCATCCAGGTTGGTTCGC | 2.63

Sequence | PBM binding z-score
ACAGACAGGTGAGTGAAGGTAACTCACCTGGACG | -0.345
CGAACTAGGTCAGAACAGGTCAGTGAAGGATGAT | 0.424
TCCATTAGTTGAAGGGCAACCGACGAGTCCGTTT | 0.466
CCTAGTTCGTCAAGGTCACACACGCTATAGGTAC | 2.49
CCTATTAGTTGACCACAAGGGCAACCGAAGCTCG | 1.46
CCTATTAGTTGACCATAAGGGCAACCGCAGCTCG | 1.78
TCTGCTAGGTCAGTTGGTAAGCTAACGAGCTGCC | -1.42
GCAGACAGGTGAAACGCAGGTAACTCAAGGTGGC | -0.358
CCTCGGAGGACAACAGGCGGTCAGAGCTGCCAGA | -0.034
TCTTGTAGATCAAAAGAGGTTAAGAAAGTGCGCT | -0.0887
CCTACTGGGCCAAAAAGGTCATTGAAGCCGATAA | 1.5
CAAACTAGGTCACGGAAGGTCAAAGTCGAATGAC | 3.11
AGAATGAGGTTGTACGTAGATCAGGGAAGAAAGT | 0.476
GTATCAAGGTGAATAGGTCGTTGATGAGTAGGCG | 0.786
AGAACGAGGGCACGCTGAGATGATAGCAGAGTAG | -0.576
AGTCAAAGTTCATCTAGATAACGTAAGATATGCT | 1.59
CGAACTAGGTCAGAACAGGAGAGTGAAGGATGAT | 0.206
CAAACTAGGTGACCGGAAGGTCAAAGTCCGCATG | 0.811
ACAGACAGGTGAGTGAAGGAAACTCAGCTGGACG | -0.124
ATCCCAAGGTGATCGTGAGGTCGTTGATACTAAC | 0.229

Tested on: RARb:RXRa (NR concentration 270 nM, RXRa partner concentration 90 nM)
Test: as above
In short: as §1

Sequence | PBM binding z-score
AATACAGGGCCACTAGGCCAGAGTAGGTACGAAT | 0.772
TCTTGTAAATCAGCAGGTTAAGAAAGCTGGCCAA | 0.224
ACTATTAGTTGACTTAGGGCAACCGTTACGACGC | 0.949
CAAACTAGGTCCCGAAAGGTCAAAGTCGAATGAC | 4.74
CGTCCACGGTCAGCAGGTCAGTGAAAGCGACGTG | 3.25
ATCGAAAGGTCGGAGGTGAGTATACCCACCCGAA | 3.28
GCTTACGGGTCAAAGGTTATTGCATGAATAGAAT | 4.49
ATTCGGAGGACAAAGGTCAGAGCTACGCCAGTGA | 4.39
GGTAGCAGGCCATTTGGGTCACTCAATGACGGGC | 1.75
GATACAGGGTCAGCTCGAGGCCAGAGTATGGAAA | 4.12
GCTTGTAGATCAAGGTTAAGATAGACTAAGCTAA | 0.938
ACTATTAGATGAGACGAGGGCAACCGATAGGTTG | 0.915
AATACAGGGTCAACGTAGGCCAGAGTACGCACAG | 4.6
GCATGTAGGTAATACAAGGTGAAAGTCCGATTGT | 0.218
TCTATTAGTTGACGGGCAACCGACGAGTCCGTTT | 0.613
GCTTTTAGATCAAGGTTAAGAAAGACTAAGCTAA | 1.04
TCGAGTAGGTTACCAATGGGGCATTCTGCTTTCT | 0.902
CCTAGCGGGCCAGGGTCACTCAAGCATTTCGCTT | 2.53
GCTTGTAGATCAAGGATAAGAAAGACTAAGCTAA | -1.81
ATATGTAGGTTAAGGGTCATCCAGGTTGGTTCGC | 3.99

Sequence | PBM binding z-score
ACAGACAGGTGAGTGAAGGTAACTCACCTGGACG | 0.553
CGAACTAGGTCAGAACAGGTCAGTGAAGGATGAT | 3.57
TCCATTAGTTGAAGGGCAACCGACGAGTCCGTTT | 1.86
CCTAGTTCGTCAAGGTCACACACGCTATAGGTAC | 4.37
CCTATTAGTTGACCACAAGGGCAACCGAAGCTCG | 1.49
CCTATTAGTTGACCATAAGGGCAACCGCAGCTCG | 1.54
TCTGCTAGGTCAGTTGGTAAGCTAACGAGCTGCC | 3.29
GCAGACAGGTGAAACGCAGGTAACTCAAGGTGGC | 0.608
CCTCGGAGGACAACAGGCGGTCAGAGCTGCCAGA | 1.61
TCTTGTAGATCAAAAGAGGTTAAGAAAGTGCGCT | 0.887
CCTACTGGGCCAAAAAGGTCATTGAAGCCGATAA | 4.06
CAAACTAGGTCACGGAAGGTCAAAGTCGAATGAC | 5.29
AGAATGAGGTTGTACGTAGATCAGGGAAGAAAGT | 0.142
GTATCAAGGTGAATAGGTCGTTGATGAGTAGGCG | 2.14
AGAACGAGGGCACGCTGAGATGATAGCAGAGTAG | 2.5
AGTCAAAGTTCATCTAGATAACGTAAGATATGCT | 4.9
CGAACTAGGTCAGAACAGGAGAGTGAAGGATGAT | 2.94
CAAACTAGGTGACCGGAAGGTCAAAGTCCGCATG | 3.81
ACAGACAGGTGAGTGAAGGAAACTCAGCTGGACG | -0.0129
ATCCCAAGGTGATCGTGAGGTCGTTGATACTAAC | 1.31
